# Experimental data as given in PubChem BioAssay (Tox21).
# Several values for one entry are separate records, joined by “and”; a condition that tells them apart may be missing. Equal values may be shown once. Records with an inconclusive call do not appear. A call without a number means that no potency is given here. The source holds several records for some structures; these can differ, active in one and inactive in another. Activity calls are given as the source filed them. Calls follow the shape of the dose curve; as a rule, active = well fitted curve in the direction sought with a large enough effect in the repeat runs; inconclusive = weak or mixed curves; inactive = no such curve, though single readings can be large; an effect the other way counts as inactive or inconclusive.
# What was measured:
# [1] = Human pregnane X receptor (PXR) small molecule agonists, qHTS cell viability counter screen (AID 1346977); also: nearly all actives have a fitted effect of over 50% in size; also: potency is read from the fitted curve at half-maximal effect
# Method in brief: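 PXR-Luc HepG2, 2,000 cells/well, 5% charcoal-stripped FBS; 5hr settle; cpd 24hr, 37C/5% CO2; CellTiter-Fluor at 23hr, read 1hr later (fluorescence).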
# [2] = Caspase-3/7 induction in HepG2 cells by small molecules, qHTS assay (AID 1346978); also: nearly all actives have a fitted effect of over 15% in size; also: potency is read from the fitted curve at half-maximal effect
# Method in brief: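 Wild-type HepG2 cells (2,000/well) were settled 5 h at 37 C, 5% CO2, then exposed to compounds in DMSO for 17 h. Caspase-3/7 activity was read by luminescence 30 min after adding Caspase-Glo 3/7 reagent at room temperature.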
# [3] = Caspase-3/7 induction in CHO-K1 cells by small molecules, qHTS cell viability counter screen (AID 1346979); also: nearly all actives have a fitted effect of over 35% in size; also: potency is read from the fitted curve at half-maximal effect
# Method in brief: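 Cells (CHO-K1, wild type) are plated at 1,500 per well and incubated 5hr. Test compounds in DMSO are then pinned in, followed by 16hr at 37C and 5% CO2. Viability is read by CellTiter-Fluor fluorescence after 1hr.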
# [4] = Caspase-3/7 induction in CHO-K1 cells by small molecules, qHTS assay (AID 1346980); also: nearly all actives have a fitted effect of over 15% in size
# Method in brief: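 Wild-type cells were seeded at 1,500 per well and settled 5 hr at 37 C, 5% CO2, then exposed to DMSO-dissolved compounds for 17 hr. Caspase-Glo 3/7 reagent was added, and luminescence was read after 30min at room temperature.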
# [5] = Caspase-3/7 induction in HepG2 cells by small molecules, qHTS cell viability counter screen (AID 1346981); also: nearly all actives have a fitted effect of over 30% in size; also: potency is read from the fitted curve at half-maximal effect
# Method in brief: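 HepG2, WT, 2,000 cells/well; 5 hr pre-incubation 37 C/5% CO2; compound pin-transferred from DMSO; 16 hr exposure; CellTiter-Fluor, 1 hr; fluorescence read.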
# [6] = target: Nuclear receptor subfamily 1 group I member 2 (Homo sapiens) (UniProt O75469); assay: Human pregnane X receptor (PXR) small molecule agonists, qHTS assay (AID 1346982); also: nearly all actives have a fitted effect of over 35% in size; also: potency is read from the fitted curve at half-maximal effect
# Nuclear receptor subfamily 1 group I member 2 (Homo sapiens), sequence (O75469 whole entry, looked up): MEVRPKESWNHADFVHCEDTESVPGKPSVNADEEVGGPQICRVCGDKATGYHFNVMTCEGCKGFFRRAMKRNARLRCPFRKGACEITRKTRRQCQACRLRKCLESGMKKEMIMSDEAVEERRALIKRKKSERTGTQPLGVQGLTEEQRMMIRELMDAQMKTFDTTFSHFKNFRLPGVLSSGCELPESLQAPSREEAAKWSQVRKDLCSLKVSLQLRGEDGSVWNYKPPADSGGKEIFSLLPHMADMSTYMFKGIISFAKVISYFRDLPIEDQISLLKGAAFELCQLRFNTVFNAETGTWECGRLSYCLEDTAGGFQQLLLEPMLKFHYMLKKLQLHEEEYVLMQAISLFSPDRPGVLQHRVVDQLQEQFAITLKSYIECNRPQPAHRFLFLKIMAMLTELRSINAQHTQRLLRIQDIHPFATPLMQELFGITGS
# Method in brief: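 Luciferase signal from ONE-Glo (30 min, room temperature) measured activation of hPXR-driven CYP3A4 reporter expression in PXR-Luc HepG2 cells treated with compounds for 24 hr at 37 C.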
# [7] = target: Nuclear receptor subfamily 1 group I member 2 (Homo sapiens) (UniProt O75469); assay: CYP3A4 induction through human pregnane X receptor (PXR) by small molecules, qHTS assay (AID 1346984); also: nearly all actives have a fitted effect of over 40% in size
# Method in brief: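 Luminescence readout: luciferase signal after One-Glo (30 min, room temperature), following 3 h at 37C with 3uM final Luciferin-IPA P450 substrate. Cells were DPX-2 (HepG2, PXR/CYP3A4-luc co-transfected) dosed for 24 h.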
# [8] = target: Cytochrome P450 2D6 (Homo sapiens) (UniProt P10635); assay: Cytochrome P450 Family 2 Subfamily D Member 6 (CYP2D6) small molecule antagonists: luciferase reporter qHTS assay (AID 1671196); also: nearly all actives have a fitted effect of over 50% in size; also: potency is read from the fitted curve at half-maximal effect
# Cytochrome P450 2D6 (Homo sapiens), sequence (P10635 whole entry, looked up): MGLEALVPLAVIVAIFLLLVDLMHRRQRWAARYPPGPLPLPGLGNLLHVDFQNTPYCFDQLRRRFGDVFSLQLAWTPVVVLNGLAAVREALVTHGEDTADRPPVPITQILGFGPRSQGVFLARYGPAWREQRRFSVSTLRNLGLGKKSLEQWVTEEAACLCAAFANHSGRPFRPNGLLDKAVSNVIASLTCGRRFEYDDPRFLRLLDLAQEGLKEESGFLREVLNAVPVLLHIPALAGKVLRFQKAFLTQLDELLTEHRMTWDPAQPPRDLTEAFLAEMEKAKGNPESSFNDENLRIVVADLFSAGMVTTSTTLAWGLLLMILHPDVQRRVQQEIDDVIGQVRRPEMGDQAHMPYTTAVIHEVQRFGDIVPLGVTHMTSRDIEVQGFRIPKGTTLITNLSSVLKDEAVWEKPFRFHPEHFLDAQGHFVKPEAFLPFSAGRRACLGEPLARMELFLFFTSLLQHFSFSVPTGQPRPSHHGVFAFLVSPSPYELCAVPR
# Method in brief: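 Read-out is luminescence from luciferin formed by CYP2D6 turnover of a proluciferin substrate, recorded as relative luminescence units. Reactions ran 1 h at room temperature after NADPH regeneration solution was added.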
# [9] = target: Cytochrome P450 2C19 (Homo sapiens) (UniProt P33261); assay: Cytochrome P450 Family 2 Subfamily C Member 19 (CYP2C19) small molecule antagonists: luciferase reporter qHTS assay (AID 1671197); also: nearly all actives have a fitted effect of over 65% in size; also: potency is read from the fitted curve at half-maximal effect
# Cytochrome P450 2C19 (Homo sapiens), sequence (P33261 whole entry, looked up): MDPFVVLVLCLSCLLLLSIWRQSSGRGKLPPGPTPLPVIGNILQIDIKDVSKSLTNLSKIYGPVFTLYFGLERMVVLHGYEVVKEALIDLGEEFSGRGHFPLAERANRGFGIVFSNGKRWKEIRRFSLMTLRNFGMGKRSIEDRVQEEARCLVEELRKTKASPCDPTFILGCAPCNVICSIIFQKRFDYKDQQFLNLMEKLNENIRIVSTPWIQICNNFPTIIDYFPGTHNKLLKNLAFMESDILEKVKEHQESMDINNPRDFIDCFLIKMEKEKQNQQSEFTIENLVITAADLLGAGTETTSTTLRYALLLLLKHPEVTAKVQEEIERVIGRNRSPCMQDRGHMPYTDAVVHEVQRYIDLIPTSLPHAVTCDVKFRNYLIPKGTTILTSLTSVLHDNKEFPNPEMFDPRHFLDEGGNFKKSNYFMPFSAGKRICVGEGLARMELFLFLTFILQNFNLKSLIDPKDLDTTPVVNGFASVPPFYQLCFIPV
# Method in brief: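 P450-Glo CYP2C19 screening system; proluciferin substrate; DMSO compound stocks; 10 min RT preincubation; NADPH regeneration, 1 h at 37C; luciferin detection reagent, 20 min RT; luminescence as RLU.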
# [10] = target: Cytochrome P450 2C9 (Homo sapiens) (UniProt P11712); assay: Cytochrome P450 Family 2 Subfamily C Member 9 (CYP2C9) small molecule antagonists: luciferase reporter qHTS assay (AID 1671198); also: nearly all actives have a fitted effect of over 50% in size; also: potency is read from the fitted curve at half-maximal effect
# Cytochrome P450 2C9 (Homo sapiens), sequence (P11712 whole entry, looked up): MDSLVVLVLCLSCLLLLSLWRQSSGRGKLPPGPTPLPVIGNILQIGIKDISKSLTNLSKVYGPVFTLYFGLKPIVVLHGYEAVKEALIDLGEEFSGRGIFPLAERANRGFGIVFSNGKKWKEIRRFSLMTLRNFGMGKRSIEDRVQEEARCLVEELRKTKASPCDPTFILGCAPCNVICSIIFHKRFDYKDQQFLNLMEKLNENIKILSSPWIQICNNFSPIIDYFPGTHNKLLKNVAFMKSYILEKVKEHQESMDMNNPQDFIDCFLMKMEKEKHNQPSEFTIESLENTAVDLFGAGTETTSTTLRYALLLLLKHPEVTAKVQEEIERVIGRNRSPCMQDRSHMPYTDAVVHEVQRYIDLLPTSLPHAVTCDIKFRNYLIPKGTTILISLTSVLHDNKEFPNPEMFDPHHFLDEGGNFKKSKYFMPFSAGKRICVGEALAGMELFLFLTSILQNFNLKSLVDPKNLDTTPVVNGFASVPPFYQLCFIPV
# Method in brief: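 CYP2C9 activity was measured with a P450-Glo proluciferin substrate. Enzyme–substrate mix was held with compound for 10 min at room temperature, then NADPH regeneration solution was added for 1 h at 37C. Luciferin product was read as luminescence.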
# [11] = target: Cytochrome P450 1A2 (Homo sapiens) (UniProt P05177); assay: Cytochrome P450 Family 1 Subfamily A Member 2 (CYP1A2) small molecule antagonists: luciferase reporter qHTS assay (AID 1671199); also: nearly all actives have a fitted effect of over 50% in size; also: potency is read from the fitted curve at half-maximal effect
# Cytochrome P450 1A2 (Homo sapiens), sequence (P05177 whole entry, looked up): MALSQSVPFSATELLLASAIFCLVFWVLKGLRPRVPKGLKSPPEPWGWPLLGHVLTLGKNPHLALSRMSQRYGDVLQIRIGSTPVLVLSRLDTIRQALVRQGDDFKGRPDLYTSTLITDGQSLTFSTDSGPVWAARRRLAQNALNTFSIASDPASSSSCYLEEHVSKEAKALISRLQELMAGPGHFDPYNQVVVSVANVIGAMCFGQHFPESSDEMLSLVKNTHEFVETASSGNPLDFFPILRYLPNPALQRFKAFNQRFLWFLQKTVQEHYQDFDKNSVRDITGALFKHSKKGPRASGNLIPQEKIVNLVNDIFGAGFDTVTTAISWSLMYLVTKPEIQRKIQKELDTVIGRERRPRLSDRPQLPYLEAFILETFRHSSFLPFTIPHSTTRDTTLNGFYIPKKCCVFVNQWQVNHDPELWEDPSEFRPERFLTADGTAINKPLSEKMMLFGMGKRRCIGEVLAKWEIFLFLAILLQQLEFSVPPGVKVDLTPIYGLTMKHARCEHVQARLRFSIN
# Method in brief: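 P450-Glo CYP1A2, 1536-well qHTS: enzyme/proluciferin substrate + cpd (DMSO), 10 min RT; NADPH regen, 1 h RT; detection reagent, 20 min; luminescence, RLU.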
# [12] = target: Voltage-gated inwardly rectifying potassium channel KCNH2 (Homo sapiens) (UniProt Q12809); assay: Human Ether-a-go-go-Related Gene (hERG) channel small molecule antagonists: fluorescence cell-based qHTS assay (AID 1671200)
# Voltage-gated inwardly rectifying potassium channel KCNH2 (Homo sapiens), sequence (Q12809 whole entry, looked up): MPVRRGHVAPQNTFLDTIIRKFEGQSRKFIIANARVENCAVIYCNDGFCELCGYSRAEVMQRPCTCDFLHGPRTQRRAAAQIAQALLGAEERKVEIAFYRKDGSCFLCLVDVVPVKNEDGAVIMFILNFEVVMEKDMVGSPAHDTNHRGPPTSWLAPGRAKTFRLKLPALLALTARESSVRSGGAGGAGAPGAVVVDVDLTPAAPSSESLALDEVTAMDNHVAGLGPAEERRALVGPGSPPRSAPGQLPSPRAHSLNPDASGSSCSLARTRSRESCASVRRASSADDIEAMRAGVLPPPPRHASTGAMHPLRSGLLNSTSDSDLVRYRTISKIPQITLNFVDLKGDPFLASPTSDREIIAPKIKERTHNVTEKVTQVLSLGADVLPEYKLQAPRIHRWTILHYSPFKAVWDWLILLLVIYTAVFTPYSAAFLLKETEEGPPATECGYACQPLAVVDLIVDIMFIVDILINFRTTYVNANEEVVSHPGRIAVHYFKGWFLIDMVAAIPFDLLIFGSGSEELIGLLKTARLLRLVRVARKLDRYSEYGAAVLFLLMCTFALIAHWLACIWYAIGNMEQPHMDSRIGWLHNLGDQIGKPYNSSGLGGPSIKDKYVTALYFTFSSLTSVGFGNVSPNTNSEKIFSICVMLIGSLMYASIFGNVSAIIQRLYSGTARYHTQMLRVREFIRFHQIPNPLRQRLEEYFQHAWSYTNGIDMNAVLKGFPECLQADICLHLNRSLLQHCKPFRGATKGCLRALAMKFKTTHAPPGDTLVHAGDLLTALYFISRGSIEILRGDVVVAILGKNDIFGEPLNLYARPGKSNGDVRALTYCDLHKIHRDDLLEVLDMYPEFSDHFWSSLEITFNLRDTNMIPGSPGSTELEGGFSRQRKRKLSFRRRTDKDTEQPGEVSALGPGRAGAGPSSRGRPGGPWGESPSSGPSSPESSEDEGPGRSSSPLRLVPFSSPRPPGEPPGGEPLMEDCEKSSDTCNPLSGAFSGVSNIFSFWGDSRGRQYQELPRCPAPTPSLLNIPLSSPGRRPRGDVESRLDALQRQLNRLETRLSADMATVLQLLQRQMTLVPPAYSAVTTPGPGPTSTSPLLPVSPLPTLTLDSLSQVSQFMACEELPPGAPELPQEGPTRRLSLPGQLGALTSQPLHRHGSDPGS
# Method in brief: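 Channel function was assessed by thallium flux. Cells seeded the previous day and kept at 37 C took up FluxOR II dye over 1 h in the dark at room temperature, then sat another 10 min before stimulation.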
# [13] = target: Nuclear receptor subfamily 1 group I member 2 (Rattus norvegicus) (UniProt Q9R1A7); assay: Rat pregnane X receptor (rPXR) activation by small molecules, qHTS assay (AID 1346983); details: rPXR luciferase reporter cells, One-Glo luminescence, 24 h; max activation: stronger effect = higher value; also: nearly all actives have a fitted effect of over 20% in size
# Nuclear receptor subfamily 1 group I member 2 (Rattus norvegicus), sequence (Q9R1A7 whole entry, looked up): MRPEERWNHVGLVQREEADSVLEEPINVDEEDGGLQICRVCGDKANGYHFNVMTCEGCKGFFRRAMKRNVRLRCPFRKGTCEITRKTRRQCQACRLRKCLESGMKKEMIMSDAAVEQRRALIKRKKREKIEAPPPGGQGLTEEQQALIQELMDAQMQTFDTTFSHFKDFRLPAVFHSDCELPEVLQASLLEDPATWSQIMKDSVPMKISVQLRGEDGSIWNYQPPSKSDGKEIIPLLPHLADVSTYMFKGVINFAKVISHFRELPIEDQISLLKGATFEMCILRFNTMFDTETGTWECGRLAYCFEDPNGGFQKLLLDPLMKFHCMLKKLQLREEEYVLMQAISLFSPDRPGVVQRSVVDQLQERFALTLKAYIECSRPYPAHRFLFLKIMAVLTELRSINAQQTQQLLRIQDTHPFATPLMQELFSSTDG
# Method in brief: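 Cell-based rPXR luciferase reporter assay, 2,000 cells per well, rested 5hr at 37 C before compound addition in DMSO, then 24 hr at 37 C. One-Glo reagent was added and luminescence read after 30 min at room temperature.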
# [14] = target: Nuclear receptor subfamily 1 group I member 2 (Homo sapiens) (UniProt O75469); assay: Human pregnane X receptor (PXR) activation by small molecules, qHTS assay (AID 1346985); also: nearly all actives have a fitted effect of over 40% in size
# Method in brief: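 DPX-2 cells (HepG2 co-transfected with a PXR response element and a CYP3A4-promoter luciferase construct) were seeded at 2,000 per well, rested 5 hr at 37C, then exposed to DMSO-dissolved compounds for 24 hr. Activation was read as luciferase luminescence.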
# [15] = target: Cytochrome P450 3A4 (Homo sapiens) (UniProt P08684); assay: Cytochrome P450 Family 3 Subfamily A Member 4 (CYP3A4) small molecule antagonists: luciferase reporter qHTS assay (AID 1671201)
# Cytochrome P450 3A4 (Homo sapiens), sequence (P08684 whole entry, looked up): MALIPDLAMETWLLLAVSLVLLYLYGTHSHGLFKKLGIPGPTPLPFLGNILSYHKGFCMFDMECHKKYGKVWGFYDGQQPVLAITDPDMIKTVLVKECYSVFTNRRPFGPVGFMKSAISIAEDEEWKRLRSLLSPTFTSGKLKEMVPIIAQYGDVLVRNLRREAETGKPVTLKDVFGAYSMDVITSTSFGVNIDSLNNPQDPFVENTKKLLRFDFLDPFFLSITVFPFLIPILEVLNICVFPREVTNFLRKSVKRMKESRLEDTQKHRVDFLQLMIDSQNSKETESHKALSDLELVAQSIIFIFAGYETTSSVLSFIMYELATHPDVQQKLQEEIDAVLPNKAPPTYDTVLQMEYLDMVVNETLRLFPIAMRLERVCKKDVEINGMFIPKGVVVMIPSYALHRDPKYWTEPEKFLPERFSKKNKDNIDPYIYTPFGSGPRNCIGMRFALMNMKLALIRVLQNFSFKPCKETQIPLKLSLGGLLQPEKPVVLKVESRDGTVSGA
# Method in brief: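 Compounds in DMSO were pin-transferred onto CYP3A4 enzyme-substrate mix and held 10 min at room temperature. NADPH regenerating solution started the reaction for 1 h; luciferin detection reagent stopped it, and luminescence was read after 20 min.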
SMILES,Potency [1],Potency [2],Potency [3],Potency [4],Potency [5],Potency [6],Potency [7],Potency [8],Potency [9],Potency [10],Potency [11],Potency [12],max activation [13],outcome [14],Potency [15]
O=C(Nc1ncc([N+](=O)[O-])s1)c1cccs1,23.7 µM (active),inactive,26.6 µM (active),inactive,29.8 µM (active),531 nM (active),inactive,12.3 µM (active),8.71 µM (active),5.49 µM (active),1.82 µM (active),inactive,–,–,–
CCCCCCCC(=O)OCC(COC(=O)CCCCCCC)OC(=O)CCCCCCC,inactive,inactive,inactive,inactive,inactive,inactive,inactive,inactive,inactive,inactive,inactive,inactive,-1.45% (inactive),inactive,inactive
NC(=O)c1cccnc1,inactive,inactive,inactive,inactive,inactive,inactive,inactive,inactive,49.3 µM (active) and inactive,inactive,inactive,inactive,-0.433% (inactive),inactive,inactive
NC(CO)(CO)CO,inactive,inactive,inactive,inactive,inactive,inactive,inactive,inactive,inactive,inactive,inactive,inactive,-3.86% (inactive),inactive,inactive
CCc1nc(N)nc(N)c1-c1ccc(Cl)cc1,49.3 µM (active),inactive,inactive,inactive,inactive,62100 nM (active),–,9.07 µM (active) and 15.9 µM (active) and 13.8 µM (active),inactive,inactive,inactive,inactive,–,–,–
O=C1c2c(O)cccc2Cc2cccc(O)c21,inactive,inactive,inactive,inactive,inactive,inactive,inactive,inactive,inactive,inactive,inactive,inactive,-3.04% (inactive),inactive,inactive
CN(C)C(=S)SC(=S)N(C)C,7.08 µM (active) and 545 nM (active) and 2.66 µM (active),4.98 µM (active) and 770 nM (active) and 3.76 µM (active),1.4 µM (active) and 433 nM (active) and 2.11 µM (active),inactive,30.6 µM (active),1.98 µM (active) and inactive,inactive,–,16.3 µM (active) and 20 µM (active) and 7.76 µM (active),36.5 µM (active) and 25.2 µM (active) and 34.7 µM (active),32.5 µM (active) and 39.9 µM (active) and 25.7 µM (active),inactive,-4.94% (inactive),inactive,inactive
C=C(C)C(=O)OCC(C)O (configuration not stated),inactive,inactive,inactive,inactive,inactive,inactive,–,inactive,inactive,inactive,inactive,inactive,–,–,inactive
CCN(CC)C(=O)c1cccc(C)c1,inactive,inactive,inactive,inactive,inactive,inactive,–,inactive,inactive and 71 µM (active),inactive,–,inactive,-4.83% (inactive),inactive,–
Cc1c(C(=O)O)c(O)cc2c1C(=O)c1c(O)c([C@@H]3O[C@H](CO)[C@@H](O)[C@H](O)[C@H]3O)c(O)c(O)c1C2=O,11.2 µM (active) and 13.7 µM (active) and 23.7 µM (active),inactive,33.5 µM (active) and 27.3 µM (active) and 23.7 µM (active),inactive,18.9 µM (active) and 15.4 µM (active) and 26.6 µM (active),inactive,inactive,31 µM (active) and 39.9 µM (active),39 µM (active),34.7 µM (active) and 39.9 µM (active),34.7 µM (active) and 39.9 µM (active) and inactive,inactive,-3.66% (inactive),inactive,inactive
CC(=O)C(=O)O,inactive,inactive,inactive,inactive,inactive,inactive,–,inactive,inactive,inactive,inactive and 22.4 µM (active),inactive,–,–,inactive
CCCCCCc1ccc(O)cc1O,inactive,inactive,61.3 µM (active) and 61.1 µM (active) and 1.19 µM (active),inactive,inactive,68.8 µM (active) and inactive,inactive,31.8 µM (active) and 31.7 µM (active) and 15.5 µM (active),5.04 µM (active) and 5.64 µM (active) and 3.89 µM (active),7.12 µM (active) and 6.33 µM (active) and 5.49 µM (active),71.2 µM (active) and 71 µM (active) and inactive,inactive,-2.3% (inactive),inactive,–
